Drawing on PubChem BioAssay (NCI), this text covers growth for 28 molecules.

“And” between values parts separate entries of the source, which are not always exact repeats. Equal entries are not always repeated. The panel holds about 83,000 compounds, 20% with a hit somewhere; the sample as a whole holds those more often.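 Single-dose data. Exposure time 48 hours. Values below 10 considered active.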 A number with no mark means an inactive call. The source made the active and inactive calls.

The test has as its system MDA-MB-468 breast. The experiment in a line: NCI-60 one-dose screen, 48 h (100 = growth as untreated, 0 = no growth, -100 = all killed). The conditions noted are these: 10 µM unless noted.
For the molecule `Cc1csc(NC(c2ccccc2)c2c(C)nc3ccccn23)n1` (stereo not drawn), the growth was 100%.

Take `C=CCn1c(SCC(=O)Nc2ccc(C(=O)/C=C/c3ccc(Cl)cc3)cc2)nnc1-c1cc(OC)c(OC)c(OC)c1`: the growth is 79%.

Regarding `COc1ccc(C(=O)n2nc(-c3ccccc3)nc2N)cc1OC`, the growth was 68.8%.

Consider `CCCCN(CCCC)Cc1c(C)[nH]c2cc(OC)ccc2c1=O`, for which the growth was 113%.

Consider `NC(=O)c1cccc(C#CCNC[C@H]2C[C@@H](n3ccc4c(Cl)ncnc43)[C@H](O)[C@@H]2O)c1`, for which the growth is 95.9%.

For the molecule `N#CC1=C(N)Oc2c(sc3c(Br)cccc23)C1c1ccc([N+](=O)[O-])cc1` (stereo not drawn), the growth is 42.2%.

Regarding `N#CSCc1ccc(CSC#N)c(Cl)c1`, the growth was 44.1%.

On to `CCOc1cccc(Nc2nc(N)nc3[nH]c4ccc(O)cc4c23)c1`, for which the growth is 8.38% (active).

In the case of `COc1ccc2c(c1)OC(N(C(C)=O)C(C)=O)=C(C#N)C2c1ccc(F)cc1` (stereo not drawn), the growth was -36.1% (active).

`C=C(C)[C@@H]1C[C@H](O)Cc2cc(Cl)cc(Cl)c2N1`: the growth was 97.5%.

Consider `Fc1ccc2c(c1)c(-c1nc(-c3c[nH]c4ncccc34)cs1)cn2CCCN1CCCCC1`, for which the growth was 76.6%.

As for `NC(N)=NN=C(c1ccccc1)c1ccccc1`, the growth is -31.3% (active).

In the case of `CCN(CC)c1ccc2c(c1)Oc1nc(N)c(C#N)c(N)c1C2Sc1ccc(OC)cc1` (stereo not drawn), the growth is -35.3% (active).

With `COc1cc2ncnc(Nc3ccc(F)c(Cl)c3)c2cc1OCC(=O)N1CCN(c2ccc(F)cc2)CC1`, the growth was -7.58% (active).

For the molecule `COc1cc(-c2ncn(/C=C\c3nnco3)n2)cc(C(F)(F)F)c1`, the growth is -28.9% (active).

As to `Nc1nc(=S)ss1`, the growth was 101%.

Consider `CCCCCCOc1ccc(C(=N)N(CCCC)CCCC)c2ccccc12`, for which the growth was -82.3% (active).

In the case of `CNc1ccc2nc3ccc(=[N+](C)C)cc-3sc2c1`, the growth is -48.1% (active) and -39.5% (active).

Take `Nc1c(C(=O)Nc2ccccn2)sc2nc3c(cc12)CCCCCC3`: the growth is 8.53% (active).

With `COc1ccccc1NC(=O)OCC#CCOC(=O)Nc1ccccc1OC`, the growth is 92.6% and 89.9%.

On to `COc1cccc(-c2nn(-c3ccccc3)cc2-c2ccnc(NCCCNS(=O)(=O)c3cccc(F)c3)c2)c1`, for which the growth is -10.1% (active).

Consider `CC(=O)OC[C@]12CC[C@@H](C(=O)CBr)[C@@H]1[C@H]1CC[C@@H]3[C@@]4(C)CC[C@H](OC(C)=O)C(C)(C)[C@@H]4CC[C@@]3(C)[C@]1(C)CC2`, for which the growth is 108%.

`O=C1NC(=O)c2c1c1c3ccccc3[nH]c1c1oc3ccc(F)cc3c21`: the growth is 8.7% (active).

Consider `C=CCOc1ccc(Cl)cc1Cl`, for which the growth was 111%.

Regarding `CCS(=O)(=O)CCCl`, the growth was 101%.

Consider `CCCOC(=O)N[C@H]1CCc2cc(OC)c(OC)c(OC)c2-c2ccc(SC)c(=O)cc21`, for which the growth was -16.8% (active).

With `O=C(CS)Nc1ccc2ccccc2c1`, the growth is 108%.

For `CC(C)OP(=O)(O)c1ncc(-c2ccc(C(F)(F)F)cc2)c(NC2CCCCCC2)n1`, the growth is 28%.
